Our source for the growth values is PubChem BioAssay (NCI).

Compounds without any hit were thinned out: in the full panel of roughly 83,000, 20% have a hit.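 Interpretation: 100, growth as untreated; towards 0, rising growth inhibition; 0, no net growth; 0 to -100, cell death. Compounds scoring below 10 were considered active.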 Values without a mark were called inactive. Calls of active or inactive are those of the source.

What all share (assay): NCI-60 one-dose screen, 48 h (100 = growth as untreated, 0 = no growth, -100 = all killed)
Test [1] concerns HT29 colon. Particulars: 10 µM unless noted.
Test [2] has as its system SNB-75 CNS. Particulars: 10 µM unless noted.
The test system of test [3] is SNB-19 CNS. Particulars: 10 µM unless noted.
Test [4] concerns U251 CNS. Particulars: 10 µM unless noted.
Test [5] has as its system PC-3 prostate. The note with it: 10 µM unless noted.
For test [6], the system named is SK-MEL-5 melanoma. The note with it: 10 µM unless noted.
Test [7] concerns UACC-62 melanoma. Particulars: 10 µM unless noted.
Test [8] deals with LOX IMVI melanoma. The note with it: 10 µM unless noted.
In test [9] the test system is SK-MEL-28 melanoma. Particulars: 10 µM.
Test [10] deals with SK-MEL-2 melanoma. The note with it: 10 µM unless noted.
The subject of test [11] is EKVX NSCLC. Particulars: 10 µM unless noted.
Test [12] concerns SN12C renal. The note with it: 10 µM unless noted.
Test [13] has as its system UO-31 renal. Particulars: 10 µM unless noted.
For test [14], the system named is TK-10 renal. The note with it: 10 µM unless noted.
For test [15], the system named is ACHN renal. Particulars: 10 µM unless noted.
In test [16] the test system is CAKI-1 renal. Particulars: 10 µM unless noted.
Test [17] deals with CCRF-CEM leukemia. Particulars: 10 µM unless noted.
Test [18] concerns MOLT-4 leukemia. Particulars: 10 µM unless noted.
Test [19] relates to SR leukemia. Particulars: 10 µM unless noted.
The test system of test [20] is A498 renal. Particulars: 10 µM unless noted.

Turning to `CCCCN1CCN(c2ccc3nc(-c4ccc5nc(-c6ccc(OCC)cc6)[nH]c5c4)[nH]c3c2)CC1`, the growth was 21.4% in test [1]; 60% in test [2]; 85.3% in test [3]; 60.5% in [4]; 56.7% in [5]; 49.3% in test [6]. Also, the growth in test [7] is 59.9%; in test [8], -81% (active); in [9], 61.6%; in test [10], 86.6%; in test [11] it was 92.9%; in [12], 76.9%. Also, the growth in test [13] was 100%; in test [14] it was 86.8%; in test [15], 63.9%; in [16] it was 51.2%; in test [17], 20.5%; in test [18], 56.9%. Besides, the growth in test [19] is -1.98% (active).
With `O=C(CSc1nc2ccccc2c(=O)n1-c1ccccc1)Nc1ccc(C(=O)/C=C/c2ccc(Cl)cc2)cc1`, the growth is 100% in [1]; 114% in test [2]; 96.1% in [3]; 106% in [4]; 103% in test [5]; 103% in test [6]. Besides, the growth was 86% in [7]; 101% in test [8]; 106% in [9]; 99.9% in [10]; 103% in [11]; 101% in [12]. Further, the growth was 110% in [14]; 102% in [15]; 97.8% in [16]; 95.2% in test [20]; 99.7% in [17]; 99.5% in [18]. The growth in test [19] was 85.3%.
Take `COc1ccc(/C=C/C(=O)c2ccc(Nc3nc(NCCO)nc(Nc4ccc(Cl)cc4)n3)cc2)cc1`: the growth in test [1] is 40%; in [2] it was 61.2%; in [3], 85%; in [4], 53.4%; in test [5], 50.6%; in test [6], 66.9%. Further, the growth in test [7] was 69.7%; in test [8], 61.6%; in test [9], 79.2%; in test [10], 98.1%; in test [11], 66.6%; in [12] it was 86.6%. In addition, the growth in test [13] was 70.8%; in test [14], 96.2%; in test [15], 67.7%; in test [16] it was 81.4%; in test [17] it was 48.8%; in test [18] it was 46.3%. Further, the growth in [19] was 38.4%.
Take `O=c1oc2ccc(Cl)cc2c(=O)n1-c1ccc(I)cc1F`: the growth in test [1] is 33.6%; in test [2], -28.4% (active); in test [3], 18.6%; in [4], -1.68% (active); in test [5], 1.89% (active); in [6], -81.5% (active). In addition, the growth in [7] is -28.8% (active); in test [8], 0.538% (active); in [9], 0.51% (active); in test [10], -24.3% (active); in [11] it was 11.4%; in test [12], -1.14% (active). In addition, the growth in test [13] was 7.35% (active); in test [15] it was 4.07% (active); in test [16] it was -16.3% (active); in [20], -75.5% (active); in test [17], 7.15% (active); in test [18] it was -28.6% (active).
On to `COC(=O)c1c2c(c(C)[n+]([O-])c1C)C(=O)C=C(NCc1ccc(F)c(F)c1)C2=O`, for which the growth in [1] was 1.02% (active); in [2], -96.7% (active); in [3] it was -67.2% (active); in test [4] it was -31.9% (active); in test [5] it was 3.37% (active); in [6], -100% (active). For the same molecule, the growth in test [7] is -83.9% (active); in [8], -72.7% (active); in [9] it was -19.3% (active); in test [10], -50.1% (active); in test [11], -82.1% (active); in [12], -93.7% (active). Also, the growth in [13] was -71.5% (active); in test [15] it was -78.2% (active); in test [16], -10.6% (active); in test [17] it was 5.3% (active); in test [18] it was -26.5% (active); in test [19] it was 10.5%.
Take `Oc1[nH]c2ccccc2c1N=Nc1nnc2n1N=C(c1ccccc1)CS2`: the growth in test [1] is 72.5%; in [2], 65.1%; in test [3] it was 83.6%; in test [4], 50.4%; in test [5], 81%; in test [6], 95.6%. Besides, the growth in test [7] is 99.8%; in test [8], 93.4%; in test [9] it was 97%; in test [10] it was 87.6%; in test [11], 87.7%; in test [12], 99.1%. Moreover, the growth in test [13] was 100%; in [15], 94.8%; in [16], 79.4%; in [20] it was 92.9%; in test [17], 96.6%; in test [18], 88%. For the same molecule, in test [19], the growth was 77.3%.
As for `Cc1cccc2c(=O)c3c(sc12)c(NCCCNCCO)nc1ccccc13`, the growth in [1] is -24.1% (active); in test [2], 23.8%; in test [3] it was 64.7%; in [4] it was 28.7%; in test [5], 43.6%; in [6] it was 59%. For the same molecule, the growth in test [7] is 60.2%; in test [8], -88.2% (active); in test [9], 32.9%; in test [10] it was 91.2%; in [11], 53.5%; in [12], 44.6%. Moreover, the growth was 34.8% in [13]; 49.5% in test [14]; 9.89% (active) in test [15]; 24.8% in test [16]; 15% in test [17]; -34% (active) in test [18]. Besides, the growth in test [19] was -27.3% (active).
`CCCN1CCN(c2ccc3nc(-c4ccc5nc(-c6cc(OC)ccc6OC)[nH]c5c4)[nH]c3c2)CC1`: the growth in test [1] was -23.2% (active); in [2], 90.9%; in test [3] it was 115%; in test [4], 85.8%; in [5], 103%; in [6], 99.5%. In addition, the growth in test [7] is 110%; in test [8], -83.3% (active); in [9], 99.4%; in test [10], 118%; in test [11], 96.7%; in test [12] it was 99.2%. The growth in [13] was 85.7%; in test [14], 118%; in test [15], 106%; in [16], 106%; in test [17] it was 3.98% (active); in [18], 77%. In test [19], the growth was -25.6% (active).
